# Results: PubChem BioAssay AID740 (SRMLSC, 2007)
# Out of some 96,000 compounds screened, about 65 (0.07%) were called active. For the sample, actives were picked, then their nearest neighbours and some compounds at random. A number with no mark means an inactive call. No stated cut-off is given here; in the data, active means inhibition above about 25%; inactive means the rest.
# Assay: unspecified inhibition readout at 50 µM (AID 740)
# Conditions: unspecified screen; hits give high values
row,SMILES,inhibition
1,COc1ccc(Br)cc1C(=O)Nc1ccc(N2CCN(S(C)(=O)=O)CC2)cc1,0.77%
2,COc1ccc(C(=O)CSc2nc(C)cc(=O)[nH]2)cc1,inactive
3,Cn1c2ccccc2c(=O)c2c(=O)n(C3CCCCC3)c(-c3cccs3)nc21,47.1% (active)
4,Cc1sc(-c2ccccn2)nc1OC(=O)c1ccc(Cl)cc1,inactive
5,O=C1CCCN1CCCNc1ccc(S(=O)(=O)N2CCCCC2)cn1,0.14%
6,CC(=O)Nc1ccc(Nc2ncnc3c2cnn3-c2ccccc2)cc1,38.2% (active)
7,COc1ccccc1Cn1c(=O)[nH]c2cccnc21,inactive
8,Cc1ccc(NC(=O)c2noc3c2CCc2ccccc2-3)cc1,inactive
9,Cc1sc2nc3ccc(NCc4ccco4)nn3c(=O)c2c1C,3.95%
10,CCC(C)NC(=O)Cn1nc([N+](=O)[O-])c(Cl)c1C (configuration not stated),0.92%
11,Cc1ccc(NC(=S)C2=C(O)c3ccccc3N(C)S2(=O)=O)cc1,9.88%
12,Cn1nc([N+](=O)[O-])nc1Sc1ccc(C(C)(C)C)cc1,9.59%
13,Cn1nc(C(=O)Nc2c(-c3ccccc3)nc3sccn23)c2ccccc2c1=O,2.2%
14,CCC(=O)N1CCN(c2ccccc2NC(=O)COc2ccccc2Cl)CC1,inactive
15,Cc1ccn2c(NC(=O)c3ccccc3)c(-c3cccs3)nc2c1,inactive
16,COc1ccc(C2NC(=S)NC3=C2CCc2cc(OC)ccc23)cc1 (configuration not stated),inactive
17,CCC1CCCCN1C(=O)Nc1cccc(NC(=O)N2CCCCC2CC)c1 (configuration not stated),31.9% (active)
18,O=C(Nc1ccc(Cl)cc1)N1CCCC1,inactive
19,Cc1cccc(NC(=O)C2CC(=O)OC23CCCCC3)c1 (configuration not stated),41.1% (active)
20,Cc1nc(C)c(C(=O)C2=C(O)C(=O)N(CCN(C)C)C2c2ccccc2)s1 (configuration not stated),0.19%
21,CC(C)c1ccc(C(=O)N(c2ccccn2)C(C)c2ccco2)cc1 (configuration not stated),4.01%
22,COc1ccccc1Cn1c(=O)c2ccccc2n2c(Sc3ncnc4sccc34)nnc12,65.1% (active)
23,O=C(Nc1ccccc1-c1ccccc1)c1ccco1,0.36%
24,COc1cc(C(=O)N2CCC(c3nc(-c4cccnc4)no3)CC2)cc(OC)c1OC,inactive
25,Cc1ccc2c(C)c(C(=O)Nc3cccnc3)oc2c1,90.2% (active)
26,O=C(c1cc(-c2ccc(Cl)cc2)n(-c2cc(Cl)ccc2Cl)n1)N1CCOCC1,2.27%

row,SMILES,inhibition
1,CCOc1ccc(NC(=O)NCCCN2CCCC2)cc1,0.93%
2,Cc1c(NC(=O)c2ccc(F)cc2)c(=O)n(-c2ccccc2)n1C,inactive
3,Cc1cc(C)n(S(=O)(=O)/C=C/c2ccccc2)n1,40.1% (active)
4,CC(C)c1cc(NC(=O)C(C)(C)C)cc(C(C)C)c1O,0.31%
5,Cc1nc(SCC(=O)c2ccccc2)n[nH]1,0.25%
6,Cc1cc(C(=O)OCC(=O)Nc2ccc(S(=O)(=O)N3CCOCC3)cc2)c(C)o1,inactive
7,CC(C)CC(c1nnnn1C(C)(C)C)N1CCN(C2CCCC2)CC1 (configuration not stated),0.26%
8,Cc1ccc2nc(NC(=O)C3CCN(S(=O)(=O)c4cccs4)CC3)sc2c1,2.46%
9,CCS(=O)(=O)Nc1cccc(-c2nc3cccnc3s2)c1C,28.6% (active)
10,C=CCn1c(-c2cccn(Cc3cccc(Cl)c3)c2=O)n[nH]c1=S,0.13%
11,NC(=O)CSc1nnc2sc3ccccc3n12,20.1%
12,Cc1ccc(-c2csc3ncn(/N=C/N(C)C)c(=O)c23)o1,0.16%
13,CC1CCCN(c2ccc(C(=O)NCc3cccs3)cn2)C1 (configuration not stated),0.47%
14,COC(=O)c1sc(S(=O)(=O)N2CCN(c3ccccc3)CC2)c(C(=O)OC)c1C,1.69%
15,O=C(O)CSc1nnc(-c2ccncc2)n1-c1ccc(Cl)cc1,inactive
16,Cc1ccc(S(=O)(=O)N(CC(=O)NC2CCCCCC2)c2ccccc2F)cc1,inactive
17,CN1c2ccccc2C(O)=C(C(=S)Nc2ccccc2)S1(=O)=O,inactive
18,COc1ccc(NC(=O)CN2CCCC(C)C2)c([N+](=O)[O-])c1 (configuration not stated),0.73%
19,O=C(CSc1nnc(Cc2ccccc2)n1Cc1ccco1)NC1CCCC1,4.05%
20,COC(=O)c1nc(-c2ccc(C)cc2)oc1N(C)C,inactive
21,O=C(CC(c1ccccc1)c1ccccc1)Nc1ccc(Cl)cn1,inactive
22,Cc1ccc(NC(=O)C2=C(O)c3ccccc3N(C)S2(=O)=O)cc1,inactive
23,CCC(NS(=O)(=O)c1ccc(OC)cc1)C(=O)NCCC1=CCCCC1 (configuration not stated),0.42%
24,O=C1CSC(=S)N1c1cccnc1,inactive
25,CCOC(=O)CSc1nnc(C2CCCCC2)n1C,inactive
26,C=CCSc1nnc(-c2ccc(Cl)cc2Cl)o1,37.9% (active)

row,SMILES,inhibition
1,CCOC(=O)/C=C1\SCC(=O)N1CC(=O)NC1CCCCC1,0.43%
2,O=C(COc1ccccc1)Nc1ccc(-c2nnc(-c3ccco3)o2)cc1,inactive
3,CCS(=O)(=O)Nc1ccc(-c2ccc(NS(=O)(=O)CC)c(OC)c2)cc1OC,0.7%
4,Clc1ccc(Nc2ncnc3c2cnn3-c2ccccc2)cc1,inactive
5,O=C(O)c1cccc(COCC(F)(F)C(F)F)c1,inactive
6,CN1c2ccsc2C(O)=C(C(=O)Nc2ccccc2)S1(=O)=O,26.4% (active)
7,O=C(Nc1ccc2nc3n(c(=O)c2c1)CCCCC3)c1ccccn1,2.45%
8,Cc1noc(C)c1CSc1nc2sc(C)c(C)c2c(=O)n1C1CCCC1,25.2% (active)
9,Cc1noc(C)c1CSc1nc2sc(C)c(C)c2c(=O)n1-c1ccccc1,6.13%
10,CCCn1ncc(C(=O)O)c1C,0.49%
11,COCCCNC(=O)CCn1c(=O)c2ccccc2n(CC(=O)Nc2c(C)cccc2C)c1=O,1.13%
12,COc1ccc(C2NC(=O)NC3=C2CCc2ccccc23)cc1 (configuration not stated),66.1% (active)
13,COc1ccc(OC)c(-n2c(SCC(=O)NCc3ccco3)nnc2-c2c[nH]c3ccccc23)c1,0.83%
14,Cc1cc(NC(=O)c2noc3c2CCc2ccccc2-3)no1,inactive
15,CC(C)(C)OC(=O)N[C@@H](Cc1ccccc1)c1nnc(SCC(=O)O)o1,0.84%
16,COc1c(C(C)C)cc(NC(C)=O)cc1C(C)C,87.4% (active)
17,COc1ccccc1-c1nnc(Sc2nc([N+](=O)[O-])nn2C)o1,inactive
18,CCn1c(SCc2nc(-c3ccccc3)no2)nnc1-c1cccs1,0.11%
19,CCCCCn1c(=O)c(C(=O)Nc2c(C)n(C)n(-c3ccccc3)c2=O)c(O)c2ccccc21,34.4% (active)
20,CC(NC(=O)c1ccc(S(=O)(=O)N(C)C)cc1)c1ccccc1 (configuration not stated),26.5% (active)
21,COc1cc(OC)c(C2=NOC(C(=O)Nc3cc(C)nn3-c3ccccc3)C2)cc1Cl (configuration not stated),0.65%
22,CC1CCN(c2ccc(C(=O)NCc3cccs3)cn2)CC1,inactive
23,Cc1ccc(NC(=O)NCCCN2CCCC2=O)cc1,1.44%
24,CS(=O)(=O)c1nc(-c2ccccc2)cc(C(F)(F)F)n1,inactive
25,CSc1nnc(-c2ccc(Cl)cc2Cl)o1,7.66%
26,COc1ccc(S(=O)(=O)Nc2cc(C)c(O)cc2C(C)C)cc1,inactive

row,SMILES,inhibition
1,CC(c1ccco1)N(C(=O)Nc1ccc(Cl)cc1)c1ccccn1 (configuration not stated),inactive
2,COc1ccc(-c2nc3nc(C)c(Cc4ccccc4)c(=O)n3[nH]2)cc1,10.2%
3,Cc1ccc(NC(=O)C2CCN(S(=O)(=O)c3cccs3)CC2)cc1C,0.17%
4,O=C(CN1CCN(C2CCCCC2)CC1)NCCC1=CCCCC1,inactive
5,CCN1CCN(CC(O)COc2ccc(C(C)=O)cc2)CC1 (configuration not stated),0.4%
6,CC(=O)Nc1ccc2c(c1)nc(CCN1CCOCC1)n2C,inactive
7,O=C(O)c1cc2nc(-c3ccc(F)cc3)cc(C(F)(F)F)n2n1,1.93%
8,CC(c1ccco1)N(C(=O)COc1ccc(Cl)cc1)c1ccccn1 (configuration not stated),32.6% (active)
9,CCc1c(C)nc2[nH]nc(-c3ccccc3C)n2c1=O,36.2% (active)
10,Cc1ccc(C2NC(=O)Cc3ccccc32)cc1 (configuration not stated),0.52%
11,CSc1nnnn1-c1ccc(C(=O)OCC(=O)N2CCOCC2)cc1,inactive
12,COc1ccccc1NC(=O)c1cc(C(=O)O)ccc1C(=O)O,inactive
13,Cc1nnc(SCC(=O)N2c3ccccc3Sc3ccccc32)n1N,0.91%
14,COc1ccc(NC(=O)CCN2CCCCCC2)c(OC)c1,0.25%
15,Cc1cc(C)cc(C(=O)N(c2ccccn2)C(C)c2ccco2)c1 (configuration not stated),0.71%
16,CC(C)NC(=O)CSc1nnc2sc3ccccc3n12,29.1% (active)
17,COc1ccc(OC)c(-n2c(SCC(N)=O)nnc2-c2c[nH]c3ccccc23)c1,1.03%
18,CCOC(=O)C1=C(C)Nc2nc(SC)nn2C1c1ccc(C(=O)OC)cc1 (configuration not stated),0.25%
19,Cc1cc(NS(=O)(=O)c2ccc(NC(=O)c3cc(-c4cccnc4)nc4ccc(Cl)cc34)cc2)no1,2.18%
20,Cc1ccccc1NC(=S)C1=C(O)c2sccc2N(C)S1(=O)=O,inactive
21,c1ccc(CSc2nnnn2-c2cccc3ccccc23)nc1,3.06%
22,O=C(c1cnn2c(C(F)(F)F)cc(-c3ccccc3)nc12)N1CCOCC1,37.1% (active)
23,O=C(c1cnn2c(C(F)(F)F)cc(-c3ccc(Br)cc3)nc12)N1CCOCC1,1.01%
24,CC(C)(C)OC(=O)NCCc1nnc(SCc2ccc(Cl)cc2Cl)o1,4.81%
